# Test results as given in PubChem BioAssay (EPA / NIEHS).
# Results filed as inconclusive are left out. Active and inactive are the calls of the source. How the source made its calls, unless noted: active means hit-call score of the fitted dose curve at least 0.9, where 1 is the maximum; inactive means score below 0.9.
# How the values were obtained:
# [1] = IUF_NPC2c_oligodendrocyte_migration_120hr: Leibniz Research Institute for Environmental Medicine (IUF) 120-hour Neural Progenitor Cell Migration Assay for Oligodendrocyte Migration (NPC2c) (AID 2284297);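 further: O4-positive oligodendrocyte migration distance divided by radial glia migration distance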
# In short: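 Human fetal cortex-derived neural progenitor spheres (0.3 mm) were plated on poly-D-lysine/laminin in N2 differentiation medium and exposed to 7 concentrations for 120 h, with half-medium renewal at day 3. Oligodendrocyte migration distance was normalized to radial glia migration, relative to DMSO.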
# [2] = IUF_NPC2a_radial_glia_migration_120hr: Leibniz Research Institute for Environmental Medicine (IUF) 120-hour Neural Progenitor Cell Migration Assay for Radial Glia Migration (NPC2a) (AID 2284298)
# In short: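 Single 0.3 mm primary human fetal-cortex (GW 16-19) NPC spheres were plated on poly-D-lysine/laminin in N2 differentiation medium and exposed from day 0 for 120 h, half-medium refreshed day 3. Migration distance came from Hoechst nuclei-density imaging, relative to DMSO.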
# [3] = IUF_NPC2a_radial_glia_migration_72hr: Leibniz Research Institute for Environmental Medicine (IUF) 72-hour Neural Progenitor Cell Migration Assay for Radial Glia Migration (NPC2a) (AID 2284299)
# In short: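 Primary hNPC spheres, fetal brain GW 16-19, on PDL/laminin; DMEM/F12 3:1 + 1% N2. Compound dosed day 0, 7 conc. + SC, half-medium refresh day 3. 72 h brightfield, migration distance core-to-front (um), 4 directions averaged.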
# [4] = IUF_NPC2b_neuronal_migration_120hr: Leibniz Research Institute for Environmental Medicine (IUF) 120-hour Neural Progenitor Cell Migration Assay for Neuron Migration (NPC2b) (AID 2284300)
# In short: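 Primary human fetal cortex neural progenitor spheres (0.3 mm) plated on poly-D-lysine/laminin in N2 differentiation medium, exposed 120 h with half-medium refresh at day 3. TUBB3-stained neuron distance from sphere core, normalized to radial glia migration, versus DMSO.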
# [5] = IUF_NPC3_neuronal_differentiation_120hr: Leibniz Research Institute for Environmental Medicine (IUF) 120-hour Neuronal Differentiation Assay (NPC3) (AID 2284301)
# In short: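 Single 0.3 mm neurospheres from human fetal cortex were plated in differentiation medium containing test compound. Medium was half-replaced on day 3. After 120 h cells were fixed, immunostained and imaged, and neuronal fraction was scored against DMSO control.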
# [6] = IUF_NPC5_oligodendrocyte_differentiation_120hr: Leibniz Research Institute for Environmental Medicine (IUF) 120-hour Oligodendrocyte Differentiation Assay (NPC5) (AID 2284304; active means hit-call score of the fitted dose curve at least 0.9, where 1 is the maximum;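 further: primary human fetal neural progenitor spheres plated to migrate and differentiate; share of O4-positive cells among Hoechst nuclei found by CNN image analysis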)
# In short: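 Primary human fetal (GW 16-19) neural progenitor spheres (0.3 mm) plated on poly-D-lysine/laminin in N2 differentiation medium, exposed from day 0 for 120 h with half-medium refresh at day 3; O4-positive cells as percent of Hoechst nuclei, CNN-identified, versus DMSO.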
# [7] = IUF_NPC4_neurite_area_120hr: Leibniz Research Institute for Environmental Medicine (IUF) 120-hour Neuronal Morphology Assay for Neurite Area (NPC4) (AID 2284305; active means hit-call score of the fitted dose curve at least 0.9, where 1 is the maximum)
# In short: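 Neurite area is read out as the mean pixel area, excluding nuclei, of skeletonized TUBB3-positive neurons imaged after 120 h. Primary human neural progenitor spheres differentiated on poly-D-lysine/laminin with compound present from day 0. Activity was referenced to DMSO controls.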
# [8] = IUF_NPC2-5_cytotoxicity_72hr: Cytotoxicity Assessment at 72 hours in the Leibniz Research Institute for Environmental Medicine (IUF) Neural Progenitor Cell Migration and Differentiation Assay for Cytotoxicity (NPC2-5) (AID 2284306; active means hit-call score of the fitted dose curve at least 0.9, where 1 is the maximum;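 further: LDH release into supernatant measured by resorufin fluorescence marking membrane damage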)
# In short: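 Membrane integrity loss was scored from fluorescence (RFU) of resorufin generated by LDH in culture supernatant, 72 h after dosing. Differentiating human progenitor spheres received seven serial compound concentrations alongside a solvent control.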
# [9] = IUF_NPC2-5_cytotoxicity_120hr: Cytotoxicity Assessment at 120 hours in the Leibniz Research Institute for Environmental Medicine (IUF) Neural Progenitor Cell Migration and Differentiation Assay (NPC2-5) (AID 2284307; active means hit-call score of the fitted dose curve at least 0.9, where 1 is the maximum;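 on AC50: LDH released into supernatant as membrane damage marker via resorufin fluorescence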)
# In short: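 Human fetal neural progenitor spheres (0.3 mm, GW 16-19 cortex) were plated on poly-D-lysine/laminin in N2 differentiation medium and exposed for 120 h, with half-medium refresh at day 3. LDH release into supernatant was read by resorufin fluorescence.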
# [10] = read-out: TIMP metallopeptidase inhibitor 1 (TIMP1), TIMP1 (gene 7076); test: BSK_MyoF_TIMP1: BioMAP Diversity Plus: MyoF Assay for TIMP metallopeptidase inhibitor 1 (TIMP1) Biomarker Activity (AID 2284269); conditions: primary human lung fibroblasts
# In short: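 ELISA read-out of TIMP-1 from primary human lung fibroblast cultures 24 h after compound dosing; gain of signal relative to DMSO vehicle baseline defines activity.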
SMILES,outcome [1],outcome [2],outcome [3],outcome [4],outcome [5],outcome [6],outcome [7],outcome [8],outcome [9],outcome [10],AC50 [5],AC50 [9],AC50 [3],AC50 [7],AC50 [6],AC50 [2]
CC1(C)C(C=C(Cl)Cl)C1C(=O)OC(C#N)c1cccc(Oc2ccccc2)c1 (configuration not stated),inactive,inactive,inactive,inactive,inactive,inactive,inactive,inactive,inactive,–,–,–,–,–,–,–
N#CN=C1SCCN1Cc1ccc(Cl)nc1,inactive,inactive,inactive,inactive,inactive,inactive,inactive,inactive,inactive,–,–,–,–,–,–,–
O=C(Nc1ccccc1-c1ccc(Cl)cc1)c1cccnc1Cl,inactive,inactive,inactive,inactive,inactive,inactive,inactive,inactive,inactive,–,–,–,–,–,–,–
COCC(C)N(C(=O)CCl)c1c(C)csc1C (configuration not stated),–,–,–,–,–,–,–,–,–,inactive,–,–,–,–,–,–
CO/N=C(/C1=NOCCO1)c1ccccc1Oc1ncnc(Oc2ccccc2Cl)c1F,inactive,inactive,inactive,inactive,inactive,inactive,inactive,inactive,inactive,–,–,–,–,–,–,–
CCNC(=O)NC(=O)C(C#N)=NOC,inactive,inactive,inactive,inactive,–,inactive,inactive,inactive,inactive,–,0.318 µM (active),–,–,–,–,–
CCOP(=O)(OCC)Oc1nc(Cl)c(Cl)cc1Cl,inactive,inactive,inactive,inactive,inactive,–,inactive,inactive,–,–,–,0.169 µM (active),–,–,–,–
CCSC(=O)N1CCCCCC1,inactive,inactive,–,inactive,inactive,inactive,–,inactive,inactive,–,–,–,8.49 µM (active),–,–,–
CN/C(=N\[N+](=O)[O-])NCc1cnc(Cl)s1,inactive,inactive,inactive,inactive,inactive,inactive,–,inactive,inactive,–,–,–,–,10 µM (active),–,–
COC(=O)N(C(=O)N1CO[C@@]2(C(=O)OC)Cc3cc(Cl)ccc3C2=N1)c1ccc(OC(F)(F)F)cc1,inactive,inactive,inactive,inactive,inactive,–,–,inactive,inactive,–,–,–,–,–,1.99 µM (active),–
CS(=O)(=O)c1ccc(C(=O)C2C(=O)CCCC2=O)c([N+](=O)[O-])c1,inactive,inactive,inactive,inactive,inactive,–,–,inactive,inactive,–,–,–,–,–,–,–
CC(C)(C)C(=O)C(Oc1ccc(Cl)cc1)n1cncn1 (configuration not stated),inactive,inactive,inactive,inactive,inactive,inactive,–,inactive,inactive,–,–,–,–,–,–,–
COP(=S)(OC)SCn1nnc2ccccc2c1=O,inactive,–,inactive,inactive,inactive,inactive,inactive,inactive,inactive,–,–,–,–,–,–,13.7 µM (active)
Cc1c(COC(=O)[C@@H]2[C@H](/C=C(\Cl)C(F)(F)F)C2(C)C)cccc1-c1ccccc1,inactive,inactive,inactive,inactive,inactive,–,inactive,inactive,inactive,–,–,–,–,–,1.25 µM (active),–
C=C(C)CN(CC)c1c([N+](=O)[O-])cc(C(F)(F)F)cc1[N+](=O)[O-],inactive,inactive,inactive,inactive,inactive,inactive,inactive,–,inactive,–,–,–,–,–,–,–
CNC(=O)Oc1cccc2ccccc12,inactive,inactive,inactive,inactive,inactive,–,–,inactive,inactive,–,–,–,–,10 µM (active),–,–
CS(=O)(=O)c1cc(C(F)(F)F)ccc1C(=O)c1cnoc1C1CC1,inactive,inactive,inactive,inactive,inactive,inactive,inactive,inactive,inactive,–,–,–,–,–,–,–
